We go through 13 molecules from PubChem BioAssay (NCI).

About 83,000 compounds went through this panel and 20% of them were active in at least one assay; those are over-represented in the sample as a whole.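 Testing used 96-well plates and a 48-hour single-concentration exposure. Example: -40 means 40% of the starting cells died.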 A number with no mark means an inactive call. Activity calls are given as the source filed them. How the source made its calls: active means growth percent below 10; inactive means the rest.

The test system of this assay is MOLT-4 leukemia. Kind of assay: NCI-60 one-dose screen, 48 h (100 = growth as untreated, 0 = no growth, -100 = all killed). Conditions: 10 µM unless noted.
Take `O=c1[nH]c(-c2ccccn2)nc2sc3c(c12)CCCCC3`: the growth was 32.1%.

For `NC1=CC(=O)C(=O)c2ccccc21`, the growth is 74.1%.

Take `CN1CCOCCOCCOc2ccccc2NC(=O)c2nc(cnc2N)-c2ccc(cc2)S1(=O)=O`: the growth is 0.82% (active).

For the molecule `COc1ccc(S(=O)(=O)NCCCNc2nccc(-c3c(-c4cccc(N)c4)nc4sccn34)n2)cc1`, the growth is 75.5%.

For the molecule `COc1ccccc1N1CCN(CCn2c(=O)c3c(c4ccccc4n3C)n(C)c2=O)CC1`, the growth is 88.1%.

For `COc1cnc2c(c1)C(=O)c1c-2n(CCCBr)c(=O)c2cc([N+](=O)[O-])ccc12`, the growth is 7.84% (active).

As for `O=C(C[C@@H](C(=O)NCc1cccc(C(F)(F)F)c1)N1C(=O)[C@@H](N2C(=O)OC[C@@H]2c2ccccc2)[C@H]1/C=C/c1ccccc1)NC1CCN(Cc2ccccc2)CC1`, the growth is -5.43% (active).

For the molecule `CCCCCCNC(=O)Oc1ccc(/C(=C(\C)c2ccccc2)c2ccc(OCCN(CC)CC)cc2)cc1`, the growth is 20.3%.

Turning to `CC#CC#Cc1cccc(=O)o1`, the growth is 64.9%.

On to `CCCCCCCCCCCCNC(=O)[C@H]1CSC(c2ccc(OC)c(F)c2)N1` (stereo partly drawn), for which the growth was -66.9% (active).

For `O=C(CN1CCN(c2cc3c(cc2F)c(=O)c(C(=O)N/N=C/c2ccccc2)cn3C2CC2)CC1)N/N=C\c1ccccc1`, the growth is 42.7%.

On to `CNc1nc(C)c(-c2nc(Nc3cccc(S(N)(=O)=O)c3)ncc2F)s1`, for which the growth is -26.9% (active).

Turning to `CC1=CC(=O)CC(C)(C)[C@@]1(O)/C=C/[C@@H](C)O`, the growth was 108%.
